# Shown is part of a subset that was picked to be rich in the strongest signals.
# Columns and labels:
# Test in all cases: glycan array binding signal (z-score within array); higher = stronger binding
# Conditions in all cases: glycan notation: IUPAC condensed, linker removed
# [1] = biological target: Fuc(a1-2)Gal(b1-4)GlcNAc
# Outline: (§1)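 Glycan array binding is given as a within-array Z-score, which can be read as non-binding when negative. The arrays, 3228 of them, came from the Consortium for Functional Glycomics database and were retained only where the protein sequence was available. Z-scores were averaged across arrays of the same protein sequence at different concentrations or buffers and across linkers.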
# [2] = biological target: Fuc(a1-2)[Gal(a1-3)]Gal
# Outline: as §1
# [3] = biological target: Fuc(b1-3)GlcNAc
# Outline: as §1
# [4] = biological target: Gal(a1-3)[Gal(a1-4)]Gal(b1-4)GlcNAc
# Outline: as §1
# [5] = biological target: Gal(b1-3)[Neu5Ac(a2-6)]GalNAc
# Outline: as §1
# [6] = biological target: Gal(b1-4)GlcNAc(b1-3)Gal(b1-4)GlcNAc
# Outline: as §1
# [7] = biological target: GlcNAc(b1-3)Gal
# Outline: as §1
# [8] = biological target: GlcNAc(b1-3)Gal(b1-4)Glc
# Outline: as §1
# [9] = biological target: GlcNAc(b1-3)[GlcNAc(b1-6)]Gal(b1-4)GlcNAc
# Outline: as §1
# [10] = biological target: GlcNAc(b1-3)[GlcNAc(b1-6)]GalNAc
# Outline: as §1
# [11] = biological target: GlcNAc(b1-4)[GlcNAc(b1-6)]GalNAc
# Outline: as §1
# [12] = biological target: Neu5Ac(a2-3)Gal(b1-3)GalNAc(b1-3)Gal(a1-4)Gal(b1-4)Glc
# Outline: as §1
# [13] = biological target: Neu5Ac(a2-3)Gal(b1-3)GalNAc(b1-3)Gal(b1-4)GlcNAc
# Outline: as §1
# [14] = biological target: Neu5Ac(a2-3)Gal(b1-4)GlcNAc
# Outline: as §1
# [15] = biological target: Neu5Ac(a2-3)GalNAc
# Outline: as §1
# [16] = biological target: Fuc(a1-2)Gal(b1-4)GlcNAc(b1-2)Man(a1-3)[Fuc(a1-2)Gal(b1-4)GlcNAc(b1-2)Man(a1-6)]Man(b1-4)GlcNAc(b1-4)[Fuc(a1-6)]GlcNAc
# Outline: as §1
# [17] = biological target: Fuc(a1-2)Gal(b1-4)[Fuc(a1-3)]GlcNAc(b1-3)GalNAc
# Outline: as §1
# [18] = biological target: Fuc(a1-2)Gal6S(b1-4)GlcNAc
# Outline: as §1
# [19] = biological target: Fuc(a1-2)[Gal(a1-3)]Gal(b1-3)GlcNAc(b1-2)Man(a1-3)[Fuc(a1-2)[Gal(a1-3)]Gal(b1-3)GlcNAc(b1-2)Man(a1-6)]Man(b1-4)GlcNAc(b1-4)[Fuc(a1-6)]GlcNAc
# Outline: as §1
# [20] = biological target: Fuc(a1-2)[Gal(a1-3)]Gal(b1-4)[Fuc(a1-3)]GlcNAc(b1-3)GalNAc
# Outline: as §1
# [21] = biological target: Fuc(a1-2)[GalNAc(a1-3)]Gal(b1-4)GlcNAc(b1-3)Gal(b1-4)GlcNAc
# Outline: as §1
# [22] = biological target: Gal(a1-2)Gal
# Outline: as §1
# [23] = biological target: Gal(b1-2)Gal
# Outline: as §1
# [24] = biological target: Gal(b1-3)GalNAc(a1-3)[Fuc(a1-2)]Gal(b1-4)Glc
# Outline: as §1
# [25] = biological target: Gal(b1-3)GlcNAc(b1-3)Gal(b1-4)Glc
# Outline: as §1
# [26] = biological target: Gal(b1-3)GlcNAc(b1-3)GalNAc
# Outline: as §1
# [27] = biological target: Gal(b1-3)[Fuc(a1-4)]GlcNAc(b1-2)Man(a1-3)[Gal(b1-3)[Fuc(a1-4)]GlcNAc(b1-2)Man(a1-6)]Man(b1-4)GlcNAc(b1-4)[Fuc(a1-6)]GlcNAc
# Outline: as §1
# [28] = biological target: Gal(b1-3)[Fuc(a1-4)]GlcNAc(b1-3)Gal(b1-3)[Fuc(a1-4)]GlcNAc
# Outline: as §1
# [29] = biological target: Gal(b1-4)Gal
# Outline: as §1
# [30] = biological target: Gal(b1-4)GlcNAc(b1-6)Gal(b1-4)GlcNAc
# Outline: as §1
# [31] = biological target: Gal3S(b1-4)Glc6S
# Outline: as §1
# [32] = biological target: Gal3S(b1-4)[Fuc(a1-3)]Glc6S
# Outline: as §1
# [33] = biological target: GalNAc(a1-3)Fuc(a1-2)Gal(b1-4)GlcNAc(b1-3)[GalNAc(a1-3)Fuc(a1-2)Gal(b1-4)GlcNAc(b1-6)]GalNAc
# Outline: as §1
# [34] = biological target: GalNAc(b1-3)Gal
# Outline: as §1
# [35] = biological target: GalNAc(b1-4)GlcNAc(b1-2)Man(a1-3)[GalNAc(b1-4)GlcNAc(b1-2)Man(a1-6)]Man(b1-4)GlcNAc(b1-4)GlcNAc
# Outline: as §1
# [36] = biological target: Glc(a1-4)Glc
# Outline: as §1
# [37] = biological target: GlcA(b1-3)Gal
# Outline: as §1
# [38] = biological target: GlcNAc(a1-4)Gal(b1-4)GlcNAc(b1-3)Gal(b1-4)GlcNAc
# Outline: as §1
# [39] = biological target: GlcNAc(a1-4)Gal(b1-4)GlcNAc(b1-3)Gal(b1-4)GlcNAc(b1-3)Gal(b1-4)GlcNAc
# Outline: as §1
# [40] = biological target: GlcNAc(a1-4)Gal(b1-4)GlcNAc(b1-3)Gal(b1-4)[Fuc(a1-3)]GlcNAc(b1-3)Gal(b1-4)[Fuc(a1-3)]GlcNAc
# Outline: as §1
# [41] = biological target: GlcNAc(b1-4)Gal(b1-4)GlcNAc
# Outline: as §1
# [42] = biological target: Kdn(a2-3)Gal(b1-4)[Fuc(a1-3)]GlcNAc
# Outline: as §1
# [43] = biological target: Man(a1-2)Man(a1-3)[Man(a1-2)Man(a1-6)]Man(a1-6)[Man(a1-2)Man(a1-2)Man(a1-3)]Man
# Outline: as §1
# [44] = biological target: Man(a1-2)Man(a1-3)[Man(a1-6)]Man(a1-6)[Man(a1-2)Man(a1-3)]Man(b1-4)GlcNAc(b1-4)GlcNAc
# Outline: as §1
# [45] = biological target: Man(a1-3)[Man(a1-6)]Man
# Outline: as §1
binder,measurement,setting,value
"F17dG (Escherichia coli), Q47199 (protein) MTNFYKVFLAVFILVCCNISQAAVSFIGSTENDVGPSPGSYSRTHAMDNLPFVYNTGNNIGYQNANVWRISKGFCVGLDGKVDLPVVGSLDGQSIYGLTEEVGLLIWMGDTNYSRGTAMSGNSWENVFSGWCVGANTASTQGLSVRVTPVILKRNSSARYSVQKTSIGSIRMRPYNGSSAGSVQTTVNFSLNPFTLNDTVTSCRLLTPSAVNVSLAAISAGQLPSSGDEVVAGTTSLKLQCDAGVTVWATLTDATTPSNRSDILTLTGASTATGVGLRIYKNTDSTPLKFGPDSPVKGNENQWQLSTGTETSPSVRLYVKYVNTGEGINPGTVNGISTFTFSYQ",glycan array binding signal (z-score),[1],-0.185
same,glycan array binding signal (z-score),[2],-0.276
same,glycan array binding signal (z-score),[3],-0.225
same,glycan array binding signal (z-score),[4],-0.399
same,glycan array binding signal (z-score),[5],-0.194
same,glycan array binding signal (z-score),[6],-0.287
same,glycan array binding signal (z-score),[7],4.56
same,glycan array binding signal (z-score),[8],5.88
same,glycan array binding signal (z-score),[9],5.46
same,glycan array binding signal (z-score),[10],6.17
same,glycan array binding signal (z-score),[11],-0.009
same,glycan array binding signal (z-score),[12],-0.399
same,glycan array binding signal (z-score),[13],-0.204
same,glycan array binding signal (z-score),[14],-0.354
same,glycan array binding signal (z-score),[15],-0.327
"NanH (Corynebacterium diphtheriae), C6JSW6 (protein) MYSSNRTYSRAILGLSAVLTLSFTSLVAPVNAEEPETVVPATAELEGEVAATLPSAETGLLDAAPPKPVARGAAGDLQLPAVNEKEVFEEGRVIRAPEPDQSRCYRIPALVTAKNGDLLLAFDNRYGGGDGAKTWCRDAPYENMKRINRQNMQTDIQLYRSVDNGQSFEDFGYIAQGTADVRELSYTDPALVTDRTTGKIFAFFVRAYDYRVGQSSAGFNEGDVEAEIQKRDVQDTVVVESLDGGQTWGNMRLLSALTAKVSSISTGDTIFDGRGRFVTSGAGIQLQYGEHAGRLIVPISVDIDPKDSAKFINLAIYSDDHGQTWQAGIGTAGGAGFSGDVSKIVELSDGRLMMSSKDNDKPRWVSYSEDQGENWSTPKRKIIAPPQHPEKHNTGINVGLIRAYPNAPENSAAARVLLYSAPIDQRYSHKHTEDGRNNGWVMGSCDDGKTWSFGRQIEKNRFQYSSMTVMSDGNIGMVYESGDFSTGMNLKFAKFNMAWLGADCHSNEALGLTGDIDKEIVEAQEKAAEATKEAQEAAEKVQKLTEELAAARKENDELKNQVKGFKEAVGDLANEAEDLADKVFKLETAVTEAKEKATVAEKAASDAVTQLQKAESIAEEQKAKAESAAAEAQALREKLERLEGSILTVKENPEAEEIADLSSTAKDAADAARRAATDANGALSGQKQDEEKPAMGLMGILKVLAGIIPLVAIIATIFQTFRLPFNIPGMR",glycan array binding signal (z-score),[16],1.01
same,glycan array binding signal (z-score),[17],3.22
same,glycan array binding signal (z-score),[18],0.001
same,glycan array binding signal (z-score),[19],1.3
same,glycan array binding signal (z-score),[20],-0.377
same,glycan array binding signal (z-score),[21],0.149
same,glycan array binding signal (z-score),[22],-1.72
same,glycan array binding signal (z-score),[23],2.93
same,glycan array binding signal (z-score),[24],1.05
same,glycan array binding signal (z-score),[25],-1.28
same,glycan array binding signal (z-score),[26],-1.71
same,glycan array binding signal (z-score),[27],2.84
same,glycan array binding signal (z-score),[28],-0.787
same,glycan array binding signal (z-score),[29],-1.5
same,glycan array binding signal (z-score),[30],1.11
same,glycan array binding signal (z-score),[31],-0.269
same,glycan array binding signal (z-score),[32],-0.594
same,glycan array binding signal (z-score),[33],0.818
same,glycan array binding signal (z-score),[34],-1.91
same,glycan array binding signal (z-score),[35],3.38
same,glycan array binding signal (z-score),[36],-0.111
same,glycan array binding signal (z-score),[37],2.74
same,glycan array binding signal (z-score),[38],3.02
same,glycan array binding signal (z-score),[39],-1.05
same,glycan array binding signal (z-score),[40],3.97
same,glycan array binding signal (z-score),[41],-0.683
same,glycan array binding signal (z-score),[42],-0.213
same,glycan array binding signal (z-score),[43],3.74
same,glycan array binding signal (z-score),[44],-0.263
same,glycan array binding signal (z-score),[45],-0.151
